This is one part of a sample in which hits are shown more often than they occur.
Marburg entry inh – Marburg virus entry inhibition; Marburg virus pseudotyped entry inhibition, cell reporter; Potency, µM (titrated, usually from 37.8 µM), most hits filed as inhibitors; actives 1.8% (n = 300,000); calls by dose curve; tested in HEK293 cells
LASV entry inh – blocks Lassa virus binding to or entry into cells | Lassa virus pseudotype entry inhibition, cell reporter | Potency, µM (highest dose often 37.9 µM), usual class: inhibitors | actives 1.2% (n = 300,000) | AID 540256; calls by dose curve; tested in HEK293 cells; note: nearly all actives have a fitted effect of over 50% in size
AMA1 RON2 block – AMA1-RON2 (P. falciparum) interaction inhibition. AlphaScreen AMA1-biotinylated RON2 peptide binding. Potency, µM (top dose mostly 58.2 µM), most hits filed as inhibitors. actives 0.2% (n = 360,000). AID 720542; active = well fitted inhibition curve with a large enough effect; inconclusive = small, poorly fitted or top-dose-only effect; inactive = no such curve, though single readings can be large or run the other way; note: nearly all actives have a fitted effect of over 45% in size
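AMA1 (3D7) with his tag at 25 nM final met compounds first, then biotinylated RON2 peptide at 25 nM; detection used donor plus acceptor beads, 10 µg/mL apiece, read by AlphaScreen after 30 min at room temperature.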
Shiga inhibitor – Shiga toxin inhibition | Vero cells, Shiga toxin protein synthesis inhibition reporter | inhibition, % at 38.7 µM | actives 9.2% (n = 290,000) | AID 2315; in the data active = inhibition mostly above about 28%, no sharp cut-off; inactive = mostly below about 43%
CHX counter – affects cycloheximide protein synthesis inhibition readout, counter-screen; cell reporter, cycloheximide protein synthesis inhibition counterscreen; AID 2314; max response, %; actives 12% (n = 300,000); in the data active = max response mostly above about 13%, no sharp cut-off; inactive = mostly below about 14%; note: read at 38.3 µM for the half of the compounds with a filed dose
Hits are given with their value; i = inactive; ? = inconclusive; nt = not tested or not shown; [ ] = remark or other dose.

SMILES	Marburg entry inh	LASV entry inh	AMA1 RON2 block	Shiga inhibitor	CHX counter
CCOC(=O)C1(Cc2cccc(OC)c2)CCCN(C(=O)c2cc(C)on2)C1 (stereo not drawn)	i	i	i	91.8	37.4
COc1ccc(NC(=O)c2cnc(SC)nc2)cc1	nt	nt	i	i	31.6
Cc1cc(C)n(-c2nc(-c3ccccc3)cs2)n1	i	i	i	111.7	i
CC(C)C(=O)Nc1ccc(NC(=O)c2ccco2)cn1	i	i	i	i	23
CN(C)S(=O)(=O)c1cccc(NC(=O)CCCC2CCCCC2)c1	nt	nt	i	nt	nt
COc1ccc(NC(=O)c2cc3c(=O)n(Cc4cccnc4)ccc3nc2C)c(OC)c1	nt	i	nt	nt	nt
Cc1cc(NC(=O)c2cccs2)cc(-c2nc3cc(Cl)ccc3o2)c1O	i	i	nt	nt	nt
CCOC(=O)c1sc(Nc2cccc(Cl)c2)nc1C	i	i	i	70	51
Cc1noc(C)c1C(=O)Nc1sccc1C(N)=O	nt	nt	i	nt	nt
COc1ccc(N=Nc2nc3ccc(Br)cc3n2C)cc1	?	i	i	70	40
O=c1cc(C(F)(F)F)[nH]c2ccccc12	nt	nt	i	i	i
Cc1ccccc1Nc1nc(N)nc(COC(=O)c2cccn2C)n1	i	?	i	69	36
CCOC(=O)/C(C#N)=C\N(C)C	?	i	i	i	i
COC(=O)Cn1cnc2c(oc3ccccc32)c1=O	nt	nt	i	41	36
Cc1ccc(NC(=O)c2cnccn2)cc1C	nt	nt	i	nt	34
COc1ccc(C(=O)Nc2ccccc2N2CCN(C(=O)c3ccccc3)CC2)cc1Br	?	?	i	i	i
COc1ccc2cc(CN(CC3CCCO3)S(=O)(=O)c3ccc(C(C)=O)cc3)c(=O)[nH]c2c1 (stereo not drawn)	i	i	i	64	19
Oc1ccc(/C=N/NC(=S)Nc2cccnc2)c(O)c1	?	?	i[11.6 µM]	51.6	28.6
CCC(C(=O)NCCc1ccc(OC)c(OC)c1)n1nc(C)c2sc3ccccc3c2c1=O (stereo not drawn)	i	i	nt	nt	nt
CCOc1ccc(/C=C/c2nc(C#N)c(N(C)C)o2)cc1	i	i	nt	nt	nt
CCC1(c2ccccc2)NC(=O)N(CC(=O)Nc2ccc3c(C)cc(=O)oc3c2)C1=O (stereo not drawn)	i	?	i	nt	nt
CCOc1ccc(N2CC(C(=O)NCc3ccc(F)cc3)CC2=O)cc1 (stereo not drawn)	i	i	i	i	i
CSc1n[nH]c(NCc2cccs2)n1	?	i	i	i	i
CCN(CC)S(=O)(=O)c1ccc(NC2c3ccccc3C(=O)N2c2ccc(C)cn2)cc1 (stereo not drawn)	nt	nt	i	i	i
O=C(N/N=C/c1cccnc1)c1cccc(N2CCCC2=O)c1	i	i	i	i	27
SMILES	Marburg entry inh	LASV entry inh	AMA1 RON2 block	Shiga inhibitor	CHX counter
CC1C(=O)N(Cc2cn(Cc3ccco3)nn2)CCS(=O)(=O)N1Cc1ccc(-c2ccc(Cl)c(Cl)c2)cc1 (stereo not drawn)	nt	nt	i	nt	nt
CC1(C)CC[C@@]23CC[C@]4(C)[C@@](OC2=O)(C3C1)[C@H]1O[C@H]1C1[C@@]2(C)CC[C@H](O)C(C)(C)C2CC[C@]14C (stereo partly drawn)	nt	nt	i	nt	nt
O=C(c1cc(-c2ccc(Br)cc2)on1)N1CCCCCC1	?	?	i	80	35
Nc1ccccc1SC1CC(=O)N(c2ccc(Cl)c(Cl)c2)C1=O (stereo not drawn)	nt	nt	i	i	i
Cc1nnc(SCc2ccccc2CSc2nnc(C)s2)s1	?	i	i	i	49
Cc1ccsc1C(=O)NNC(=O)C1CCCCC1C(=O)O (stereo not drawn)	i	?	i	65	31
CCCc1cc(C(=O)Nc2ccc(OC)cc2[N+](=O)[O-])cs1	nt	nt	?	i	28
CCc1[nH]nc(C(=O)NC2CCCc3c2cnn3-c2cc(C)cc(C)c2)c1C (stereo not drawn)	3.55µM	?	i	54.6	27.1
O=C(c1ccc2ccccc2c1O)N1CCCCC1	nt	nt	i	nt	nt
O=C(Nc1ccc(F)cc1)c1cnccn1	nt	nt	i	nt	nt
Cc1ccc(NC(=O)C2C3CCCCC32)cc1[N+](=O)[O-] (stereo not drawn)	nt	nt	i	57.7	48.2
Cc1cc(C=C2C(=O)c3ccccc3C2=O)c(C)n1C	?	i	i	63	65
CC(=O)c1ccc(NC(=S)N2c3ccccc3CC2C)cc1 (stereo not drawn)	i	i	i	i	23
CC1CC(C)CN(S(=O)(=O)c2ccc3c(c2)CCN3C(=O)C2CC2)C1 (stereo not drawn)	nt	nt	i	i	i
O=C(Nc1ccc(Br)cc1)c1cnccn1	i	i	i	i	32
Cc1ccc(OCCNC(=O)/C=C/c2ccco2)cc1C	nt	nt	i	78.2	i
O=C1NC(=O)C(=Cc2ccc3ccccc3c2)C(=O)N1	nt	nt	i	i	i
O=C(O)c1cc(=S)nc[nH]1	i	i	i	nt	nt
O=C(c1cc(COc2ccc(F)cc2Cl)on1)N1CCCCCC1	nt	nt	i	89	53
CCc1nnc(NC(=O)CSc2nnc(-c3ccccc3O)o2)s1	?	i	i	92	34
CCOc1ccc(C(=O)CSc2nnc3ccccn23)cc1	i	?	i	58	34
Oc1ccc(/C=N/NC(=S)Nc2cccnc2)c(O)c1O	i	?	?	i	i
O=S(=O)(c1ccccc1)N1CCCCC1CCc1ccccc1 (stereo not drawn)	?	?	i	nt	nt
O=C(CCC(=O)c1cccs1)NNC(=O)c1cccc(Cl)c1	i	i	i	nt	nt
O=C(/C=C/c1ccco1)NCCc1ccc(F)cc1	i	i	i	55.6	57.1
SMILES	Marburg entry inh	LASV entry inh	AMA1 RON2 block	Shiga inhibitor	CHX counter
COC(=O)Nc1ccc(S(=O)(=O)N2CCC(C)CC2)cc1	i	i	i	i	i
COc1ccc(NC(=O)/C(C#N)=C/c2ccc(C)o2)cc1	nt	i	nt	nt	nt
Cc1ccccc1CSc1nnc(-c2ccccn2)n1C	?	?	i	90.3	25.6
Cc1cc(NO)nc(-c2ccc(Br)cc2)n1	i	?	i	109	47
C/C(=N\OC(=O)c1cccc(C)c1)c1sc(-c2ccccc2)nc1C	i	i	i	i	i
c1ccc(N/N=C(\Cc2ncc[nH]2)c2ccccc2)cc1	i	i	i	i	i
O=C1/C(=C\c2ccc(Br)o2)Cc2ccccc21	i	?	?	53	73
Cc1ccc(NC(=O)CC(NCC2CCCO2)C(=O)O)cc1C (stereo not drawn)	?	i	i	i	i
CC1Cc2ccccc2N1C(=O)c1ccc2nccnc2c1 (stereo not drawn)	i	i	i	i	i
